{
  "source": "PubChem BioAssay (Tox21)",
  "note": "A number with no mark means an inactive call. A call without a number means that no potency is given here. Activity calls are given as the source filed them. Calls follow the shape of the dose curve; as a rule, active = well fitted curve in the direction sought with a large enough effect in the repeat runs; inconclusive = weak or mixed curves; inactive = flat fitted curve, though single readings scatter.",
  "data": [
    {"assay": "qHTS assay to test for compound auto fluorescence at 535 nm (green) in HepG2 cell free culture (AID 720686)", "conditions": "Cell-free medium, green autofluorescence 485/535 nm; series mostly up to 91.3 µM", "description": "U.S. Tox21 Program National Center for Advancing Translational Sciences [NCATS] NIH Chemical Genomics Center [NCGC] U.S. Environmental Protection Agency [EPA] National Institutes of Environmental Health Sciences [NIEHS] National Toxicology Program [NTP] U.S. Food and Drug Administration [FDA] Tox21 Assay Overview: Compound auto fluorescence often interferes with screening of the compound library against various biological targets and signaling pathways. Some of these compounds may have fluorophoric properties. Such properties may interfere with the assay outputs resulting in false positives and/or negatives. To decrease such complications and ensure the compound activities are relevant in terms of biological response, the Tox21 10K compound library was screened for auto fluorescence. From the fluorophores used as reporter signals in our screening assays, the auto fluorescence equivalencies of compounds against three fluorophores have been evaluated: Triamterene, Fluorescein and Rose Bengal sodium for blue, green and red fluorescence, respectively. The fluorescence intensities were measured using Excitation/Emission wavelengths at 405/460nm, 485/535nm and 540/590nm for blue, green and red labels, respectively. This assay includes the green fluorescence data.\nTox21 Assay Protocol Summary: 5 uL of culture medium (MEM containing 10% FBS) per well was dispensed into black wall/clear bottom 1536-well plates using a Multidrop Combi Dispenser (ThermoFisher Scientific, Waltham, MA). After 23 nL compound or DMSO vehicle was transferred into assay plate by a pintool work station (Kalypsys, San Diego, CA), fluorescence intensities in the assay plates were measured by an Envision (PerkinElmer, Shelton, CT) plate reader using three labels for measuring blue, green and red fluorescence at […] 460, 535 and 590nm respectively.", "values": [
      {"smiles": "O=[N+]([O-])c1ccc(NCCO)c(OCCO)c1", "Potency": "inactive"},
      {"smiles": "C=CC(=O)OCCOCCOC(=O)C=C", "Potency": "inactive"},
      {"smiles": "CN(C)c1ccc(C(c2ccccc2)c2ccc(N(C)C)cc2)cc1", "Potency": "inactive"},
      {"smiles": "Cc1cccc(Nc2ccccc2)c1", "Potency": "inactive"},
      {"smiles": "CCN(CC)CCNc1ccc(CNC=O)c2sc3ccc(OC)cc3c(=O)c12", "Potency": "inactive"},
      {"smiles": "Nc1ccc(N)c2c1C(=O)c1ccccc1C2=O", "Potency": "inactive"},
      {"smiles": "CN(C)C(=O)NC1(c2ccccc2)CCN(CC[C@@]2(c3ccc(F)c(F)c3)CN(C(=O)c3ccccc3)CCO2)CC1", "Potency": "inactive"},
      {"smiles": "OCCN1CCN(CCCN2c3ccccc3C=Cc3ccccc32)CC1", "Potency": "inactive"},
      {"smiles": "CC(=O)NO", "Potency": "inactive"},
      {"smiles": "CC(CSC(=O)c1ccccc1)C(=O)N1C[C@@H](Sc2ccccc2)C[C@H]1C(=O)O", "note": "(stereo not given in full)", "Potency": "inactive"},
      {"smiles": "O=C(CS)Nc1ccccc1", "Potency": "inactive"},
      {"smiles": "CCCCC(CC)CN1C(=O)C2C3C=CC(C3)C2C1=O", "note": "(stereo not given)", "Potency": "inactive"},
      {"smiles": "CCCCCCCCCCCCN1CCCCCC1=O", "Potency": "inactive"},
      {"smiles": "CC(=O)c1ccc2c(c1)N(CCCN1CCC(CCO)CC1)c1ccccc1S2", "fluorescence, % of fluorescein control": "0.041% [at 18.6 µM]"},
      {"smiles": "NC(N)=NCCC[C@H](N)C(=O)O", "Potency": "inactive"},
      {"smiles": "CCCCCCCCO[C@@H]1O[C@H](CO)[C@@H](O)[C@H](O)[C@H]1O", "Potency": "inactive"},
      {"smiles": "COc1cc(Cl)ccc1Oc1ccc(Cl)cc1Cl", "Potency": "inactive"},
      {"smiles": "CC(C)O.CC(C)O.CCOC(=O)/C=C(\\C)O.CCOC(=O)/C=C(\\C)O.[Ti]", "Potency": "inactive"},
      {"smiles": "CCCCCCCN", "Potency": "inactive"},
      {"smiles": "O=C(c1ccc(F)cc1)C1CCN(CCn2c(=S)[nH]c3ccccc3c2=O)CC1", "Potency": "inactive"},
      {"smiles": "CC(C)(CO)[N+](=O)[O-]", "Potency": "inactive"},
      {"smiles": "O=C1OC(=O)C2C3C=CC(C3)C12", "note": "(stereo not given)", "Potency": "inactive"},
      {"smiles": "CCN(CC)CCNC(=O)c1cc(Br)c(N)cc1OC", "Potency": "inactive"},
      {"smiles": "CN(C)CCN(Cc1ccc(Cl)cc1)c1ccccn1", "fluorescence, % of fluorescein control": "-0.14% [at 18.6 µM]"},
      {"smiles": "CC(=O)[O][Al][O]C(C)=O", "Potency": "inactive"},
      {"smiles": "O=CC1CC=CCC1", "note": "(stereo not given)", "Potency": "inactive"},
      {"smiles": "CC(C)CC(=O)C1C(=O)c2ccccc2C1=O", "Potency": "inactive"},
      {"smiles": "C#C[C@]1(O)CC[C@H]2[C@@H]3CCc4cc(OC5CCCC5)ccc4[C@H]3CC[C@@]21C", "Potency": "inactive"},
      {"smiles": "C[C@H]1C[C@H]2[C@@H]3CCC4=CC(=O)C=C[C@]4(C)[C@@]3(Cl)[C@@H](O)C[C@]2(C)[C@@]1(O)C(=O)CO", "Potency": "inactive"},
      {"smiles": "CCC(Cl)CCC(Cl)C(Cl)CC(Cl)C(Cl)C(Cl)CCl", "note": "(stereo not given)", "Potency": "inactive"},
      {"smiles": "CCOC(=O)NCCOc1ccc(Oc2ccccc2)cc1", "Potency": "inactive"},
      {"smiles": "OCc1cc(C(O)CNCCCCCCOCCCCc2ccccc2)ccc1O", "note": "(stereo not given)", "Potency": "inactive"},
      {"smiles": "C=CC(=O)OCCOCCOCCOCCOC(=O)C=C", "Potency": "inactive"},
      {"smiles": "C=CCOc1ccccc1OCC(O)CNC(C)C", "note": "(stereo not given)", "fluorescence, % of fluorescein control": "0.0052% [at 18.6 µM]"},
      {"smiles": "C=CC1CC2C=CC1C2", "note": "(stereo not given)", "Potency": "inactive"},
      {"smiles": "C#CCN(C)CCCOc1ccc(Cl)cc1Cl", "Potency": "inactive"},
      {"smiles": "O=C(O)CNCC(=O)O", "fluorescence, % of fluorescein control": "-0.0374% [at 3.72 µM]"},
      {"smiles": "C=C(C)C(=O)OCCO", "Potency": "inactive"},
      {"smiles": "COc1ccc(C(=O)c2ccc(OC)cc2O)c(O)c1", "Potency": "inactive"},
      {"smiles": "COc1ccc(-c2nc3ccc(C4=NNC(=O)CC4C)cc3[nH]2)cc1", "note": "(stereo not given)", "Potency": "inactive"}
    ]}
  ]
}
